About 2,000 (36%) of roughly 5,500 compounds were called active. Inconclusive results (about 18%) are left out. No stated cut-off is given here; in the data, active means normalized growth mostly below about 0.91 (no sharp cut-off); inconclusive means no clear call, values can overlap the other calls; inactive means mostly above about 0.92. The list shows a part of the results.
Assay: chemical genetic growth profiling, strain panel (AID 1159580);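 further: tested at 20 µM; growth read once vehicle control cultures reached saturation at 30 °C; 1 = growth at the plate median or of vehicle wells; lower values mean less growth of the strain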
Conditions: growth OD

Measured: normalized growth

CC1=C(/C=C/C(C)=C/C=C/C(C)=C/CO)C(C)(C)CCC1
inactive: S. cerevisiae deletion strains, locus YJR043C, strain POL32, active compounds read low 0.985 | S. cerevisiae deletion strains, locus YJR066W, strain TOR1, active compounds read low 0.94 | S. cerevisiae deletion strains, locus YKL009W, strain mrt4, active compounds read low 0.993 | S. cerevisiae deletion strains, locus YKL068W, active compounds read low 0.997 | S. cerevisiae deletion strains, locus YKL085W, strain MDH1 (second series), active compounds read low 0.972 | S. cerevisiae deletion strains, locus YKL085W, strain MDH1, active compounds read low 0.972 | S. cerevisiae deletion strains, locus YKL160W, strain elf1, active compounds read low 1.04 | S. cerevisiae deletion strains, locus YKL190W, strain CNB1, active compounds read low 0.991 | S. cerevisiae deletion strains, locus YKR001C, strain vps1, active compounds read low 0.984 | S. cerevisiae deletion strains, locus YKR026C, strain gcn3, active compounds read low 1.02 | S. cerevisiae deletion strains, locus YKR091W, strain srl3, active compounds read low 1.01 | S. cerevisiae deletion strains, locus YLL001W, strain dnm1, active compounds read low 0.975 | S. cerevisiae deletion strains, locus YLL026W, active compounds read low 1.03 | S. cerevisiae deletion strains, locus YLL041C, strain sdh2, active compounds read low 0.99 | S. cerevisiae deletion strains, locus YLR027C, strain aat2, active compounds read low 1.01 | S. cerevisiae deletion strains, locus YLR039C, strain RIC1, active compounds read low 1.01 | S. cerevisiae deletion strains, locus YLR058C, strain SHM2, active compounds read low 0.976 | S. cerevisiae deletion strains, locus YLR102C, strain apc9, active compounds read low 1 | S. cerevisiae deletion strains, locus YLR113W, strain HOG1, active compounds read low 1 | S. cerevisiae deletion strains, locus YLR221C, strain rsa3, active compounds read low 0.973 | S. cerevisiae deletion strains, locus YLR258W, strain gsy2, active compounds read low 1.03 | S. cerevisiae deletion strains, locus YLR262C, strain YPT6 (second series), active compounds read low 0.972 | S. cerevisiae deletion strains, locus YLR262C, strain YPT6, active compounds read low 0.934 | S. cerevisiae deletion strains, locus YLR268W, strain sec22, active compounds read low 1 | S. cerevisiae deletion strains, locus YLR320W, strain mms22, active compounds read low 0.972 | S. cerevisiae deletion strains, locus YLR330W, strain CHS5, active compounds read low 1 | S. cerevisiae deletion strains, locus YLR342W, strain FKS1 (second series), active compounds read low 1.1 | S. cerevisiae deletion strains, locus YLR342W, strain FKS1, active compounds read low 1.03 | S. cerevisiae deletion strains, locus YLR357W, strain rsc2, active compounds read low 1.01 | S. cerevisiae deletion strains, locus YLR370C, strain arc18, active compounds read low 1.01 | S. cerevisiae deletion strains, locus YLR371W, strain rom2, active compounds read low 1.02 | S. cerevisiae deletion strains, locus YLR384C, strain iki3, active compounds read low 1.01 | S. cerevisiae deletion strains, locus YLR418C, strain cdc73, active compounds read low 0.965 | S. cerevisiae deletion strains, locus YML016C, strain PPZ1, active compounds read low 0.998 | S. cerevisiae deletion strains, locus YML032C, strain rad52, active compounds read low 1.01 | S. cerevisiae deletion strains, locus YML120C, strain ndi1, active compounds read low 1 | S. cerevisiae deletion strains, locus YML124C, strain tub3, active compounds read low 0.996 | S. cerevisiae deletion strains, locus YMR058W, strain fet3, active compounds read low 0.998 | S. cerevisiae deletion strains, locus YMR078C, strain ctf18, active compounds read low 1 | S. cerevisiae deletion strains, locus YMR125W, strain sto1, active compounds read low 1.02 | S. cerevisiae deletion strains, locus YMR129W, active compounds read low 1.02 | S. cerevisiae deletion strains, locus YMR205C, strain PFK2, active compounds read low 0.96 | S. cerevisiae deletion strains, locus YMR223W, strain ubp8, active compounds read low 0.998 | S. cerevisiae deletion strains, locus YMR231W, strain pep5, active compounds read low 0.997 | S. cerevisiae deletion strains, locus YMR307W, strain GAS1, active compounds read low 0.982 | S. cerevisiae deletion strains, locus YNL067W, strain RPL9B, active compounds read low 0.962 | S. cerevisiae deletion strains, locus YNL071W, strain lat1, active compounds read low 1.03 | S. cerevisiae deletion strains, locus YNL183C, strain NPR1, active compounds read low 0.938 | S. cerevisiae deletion strains, locus YNL209W, strain ssb2, active compounds read low 1.02 | S. cerevisiae deletion strains, locus YNL233W, strain BNI4, active compounds read low 0.974 | S. cerevisiae deletion strains, locus YNL248C, strain rpa49, active compounds read low 1.09 | S. cerevisiae deletion strains, locus YNL250W, strain rad50, active compounds read low 0.982 | S. cerevisiae deletion strains, locus YNL271C, strain bni1, active compounds read low 1.01 | S. cerevisiae deletion strains, locus YNL298W, strain CLA4, active compounds read low 1.01 | S. cerevisiae deletion strains, locus YNL307C, strain MCK1, active compounds read low 1.01 | S. cerevisiae deletion strains, locus YNL322C, strain KRE1 (second series), active compounds read low 1.05 | S. cerevisiae deletion strains, locus YNR049C, strain mso1, active compounds read low 1.01 | S. cerevisiae deletion strains, locus YNR052C, strain pop2, active compounds read low 1.01 | S. cerevisiae deletion strains, locus YOL006C, strain TOP1, active compounds read low 0.929 | S. cerevisiae deletion strains, locus YOL012C, strain htz1 0.793 | S. cerevisiae deletion strains, locus YOL147C, strain pex11, active compounds read low 0.994 | S. cerevisiae deletion strains, locus YOR001W, strain rrp6, active compounds read low 0.983 | S. cerevisiae deletion strains, locus YOR061W, strain CKA2, active compounds read low 0.961 | S. cerevisiae deletion strains, locus YOR069W, strain VPS5, active compounds read low 1.01 | S. cerevisiae deletion strains, locus YOR070C, strain gyp1, active compounds read low 1 | S. cerevisiae deletion strains, locus YOR080W, strain dia2, active compounds read low 1.01 | S. cerevisiae deletion strains, locus YOR083W, strain WHI5, active compounds read low 0.988 | S. cerevisiae deletion strains, locus YOR106W, strain vam3, active compounds read low 1 | S. cerevisiae deletion strains, locus YOR136W, strain idh2, active compounds read low 0.992 | S. cerevisiae deletion strains, locus YOR144C, strain elg1, active compounds read low 1 | S. cerevisiae deletion strains, locus YOR184W, strain ser1, active compounds read low 1.01 | S. cerevisiae deletion strains, locus YOR231W, strain MKK1, active compounds read low 0.988 | S. cerevisiae deletion strains, locus YOR265W, strain rbl2, active compounds read low 1 | S. cerevisiae deletion strains, locus YOR270C, strain vph1, active compounds read low 0.848 | S. cerevisiae deletion strains, locus YOR290C, strain snf2, active compounds read low 1.05 | S. cerevisiae deletion strains, locus YOR316C, strain cot1, active compounds read low 1 | S. cerevisiae deletion strains, locus YPL051W, strain arl3, active compounds read low 1.04 | S. cerevisiae deletion strains, locus YPL055C, strain LGE1, active compounds read low 0.873 | S. cerevisiae deletion strains, locus YPL078C, strain atp4, active compounds read low 1.02 | S. cerevisiae deletion strains, locus YPL106C, strain sse1, active compounds read low 1.13 | S. cerevisiae deletion strains, locus YPL240C, strain hsp82, active compounds read low 1.01 | S. cerevisiae deletion strains, locus YPL256C, strain CLN2, active compounds read low 1.04 | S. cerevisiae deletion strains, locus YPR119W, strain clb2, active compounds read low 1 | S. cerevisiae deletion strains, locus YPR141C, strain kar3, active compounds read low 0.997 | S. cerevisiae deletion strains, locus YPR163C, strain tif3, active compounds read low 0.998 | S. cerevisiae deletion strains, locus YPR167C, strain met16, active compounds read low 1 | S. cerevisiae deletion strains, strain wtn01, active compounds read low 1.03 | S. cerevisiae strains, strain wild type, active compounds read low 0.979
